Experimental data from PubChem BioAssay AID504734 (The Scripps Research Institute Molecular Screening Center, 2011).
The campaign covered roughly 340,000 compounds. About 730 (0.21%) were called active.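 The calls were made as follows: active = inhibition above the mean over all tested compounds plus 3 SD (cut at about 21% in these data); inactive = the rest.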 Only a selection was taken, and actives are over-represented in it overall.

target: Toll-like receptor 9 (Homo sapiens) + Myeloid differentiation primary response protein MyD88 (Homo sapiens) (UniProt Q9NR96+Q99836); assay: disruptors of TLR9 binding to MyD88 – cell-based, CHO, BLA complementation, fluorescence, primary screen (AID 504734); conditions: CHO BLA complementation TLR9-MyD88, CCF4 FRET ratio; at 4.98 µM; hits give high values;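 also: 0% = DMSO only wells and 100% = clavulanate BLA inhibitor control wells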
Sequence (Q99836 whole entry, looked up): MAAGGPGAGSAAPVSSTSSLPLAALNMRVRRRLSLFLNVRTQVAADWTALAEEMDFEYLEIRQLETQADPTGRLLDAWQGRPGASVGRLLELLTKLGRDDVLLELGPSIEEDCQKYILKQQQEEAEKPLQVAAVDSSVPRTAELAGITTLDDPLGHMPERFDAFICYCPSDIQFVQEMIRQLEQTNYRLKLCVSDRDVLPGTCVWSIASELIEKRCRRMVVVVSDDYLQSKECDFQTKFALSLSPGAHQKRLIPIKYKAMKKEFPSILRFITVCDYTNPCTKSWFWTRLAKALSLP
Sequence (Q9NR96 whole entry, looked up): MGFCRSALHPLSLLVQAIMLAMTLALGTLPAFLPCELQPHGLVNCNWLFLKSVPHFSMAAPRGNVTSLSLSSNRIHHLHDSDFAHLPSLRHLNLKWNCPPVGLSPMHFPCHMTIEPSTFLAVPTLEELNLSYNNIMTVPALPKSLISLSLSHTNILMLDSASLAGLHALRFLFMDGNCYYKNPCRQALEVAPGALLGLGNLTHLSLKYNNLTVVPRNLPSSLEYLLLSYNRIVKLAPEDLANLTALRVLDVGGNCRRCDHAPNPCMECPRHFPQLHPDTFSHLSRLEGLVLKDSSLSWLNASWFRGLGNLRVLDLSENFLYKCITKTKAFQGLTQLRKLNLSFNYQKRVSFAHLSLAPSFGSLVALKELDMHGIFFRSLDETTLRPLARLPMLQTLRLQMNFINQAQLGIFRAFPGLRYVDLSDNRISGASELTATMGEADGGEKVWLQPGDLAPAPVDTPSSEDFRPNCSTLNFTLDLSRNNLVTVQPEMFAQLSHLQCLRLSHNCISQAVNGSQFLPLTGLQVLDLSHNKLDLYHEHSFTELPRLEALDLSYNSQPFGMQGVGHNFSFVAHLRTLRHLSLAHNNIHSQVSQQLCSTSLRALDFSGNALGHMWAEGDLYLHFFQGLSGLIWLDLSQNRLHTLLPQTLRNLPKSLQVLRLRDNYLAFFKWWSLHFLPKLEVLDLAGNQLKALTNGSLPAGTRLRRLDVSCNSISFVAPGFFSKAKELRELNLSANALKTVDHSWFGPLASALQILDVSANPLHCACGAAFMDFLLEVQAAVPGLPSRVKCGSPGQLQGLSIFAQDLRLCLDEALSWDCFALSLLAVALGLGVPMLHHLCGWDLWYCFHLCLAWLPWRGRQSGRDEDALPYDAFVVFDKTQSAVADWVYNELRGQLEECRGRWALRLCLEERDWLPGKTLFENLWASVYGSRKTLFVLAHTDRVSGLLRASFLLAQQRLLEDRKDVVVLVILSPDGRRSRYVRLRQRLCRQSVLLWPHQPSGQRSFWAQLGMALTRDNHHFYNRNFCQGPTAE

inhibition, active:
O=C(Nc1ccccc1Cl)/C(Cl)=C(\Cl)S(=O)c1ccccc1 (centres undefined) 23.8%
O=C(Nc1ccc2ccccc2c1)Nc1ccc2snnc2c1 22.2%
COc1ccc(NC(=O)/C(Cl)=C(/Cl)S(=O)Cc2ccc(C)cc2)cn1 (centres undefined) 36.2%
NS(=O)(=O)c1ccc(NC(=O)COC(=O)c2c3c(nc4ccccc24)/C(=C\c2ccc4c(c2)OCO4)CCC3)cc1 25.9%
Cc1cc(C)nc(SCc2ccccc2C#N)n1 23.9%
C[N+](C)(C)CCNC(=O)c1cc[n+](Cc2ccccc2)c(/C=N/O)c1 22.8%
CNC(=S)N/N=C/c1ccc(OCc2ccccc2)c(Br)c1 29.9%
Brc1ccc(C2=CC(c3ccco3)n3ncnc3N2)cc1 (centres undefined) 30.4%
O=[N+]([O-])c1c(NCCO)cc(Sc2nc3ccccc3s2)c2nonc12 43.3%
O=C(/C=C(O)/C=C/c1ccc(O)cc1)/C=C/c1ccc(O)cc1 42%

inhibition, inactive:
COc1ccccc1C(=O)NC(=S)Nc1ccc(N2CCOCC2)cc1 -9.36%
CN1CN(C)c2ccc([N+](=O)[O-])c3cccc1c23 -8.31%
CC(OC(=O)c1ccc(NC(=O)CC#N)cc1)C(=O)Nc1ccc(S(=O)(=O)N2CCCC2)cc1 (centres undefined) 0.94%
COc1ccc([C@H]2C[C@@H](n3cc(COC(=O)c4ccccc4)nn3)[C@H](O)CN2C(=O)c2cccs2)cc1 -6.05%
CCn1c(SCC(=O)N2CCCC2=O)nc2ccccc21 -8.17%
O=[N+]([O-])c1cccc(/C=N/Nc2ncc(Br)cn2)c1 -10.4%
COc1ccc(CN2C[C@H]3CON(C)[C@H]3C[C@H]2c2ccc(-c3cccc(F)c3)cc2)cc1 4.13%
CCOC(=O)c1c(NC(=S)SC)sc(C(=O)N2CCc3ccccc3C2)c1C -0.74%
COc1ccc(S(=O)(=O)N2CCCCC2)cc1C(=O)NC1CCS(=O)(=O)C1 (centres undefined) -5.76%
Nc1cc(C(=O)N2CCN(c3ccccc3Cl)CC2)ccc1N1CC2CC(C1)c1cccc(=O)n1C2 (centres undefined) -8.79%
O=C(Cc1ccc([N+](=O)[O-])cc1)NCCS(=O)(=O)N1CCN(c2ccccc2)CC1 12.1%
Cc1cc(OCC(=O)Nc2nccs2)c2c(C)c(C)c(=O)oc2c1 -3.81%
Cc1ccc(Cc2c(-c3ccc(C)cc3)nc3c4ccccc4ccn23)cc1 0.71%
O=C(NCCN1CCOCC1)C1CCN(S(=O)(=O)c2ccccc2)CC1 -8.07%
Cc1ccc(S(=O)(=O)N2C[C@]3(O)C[C@@H]4C(=O)N(c5ccccc5)C(=O)[C@@H]4C[C@]3(OC(=O)NC3CC3)C2)cc1 -0.67%
COc1cc(C(=O)N2CCN(C)CC2)cc(OC)c1OC 8.16%
O=C1CCC(=O)N1CCC(=O)N(C(=O)NC1CCCCC1)C1CCCCC1 4%
COc1ccccc1-c1n[nH]nc1C1=CC(=O)CC(C)(C)C1 9.73%
Cc1cc(C)cc(OCC(=O)NNC(=O)CCN2C(=O)c3ccccc3C2=O)c1 -3.37%
CCN(CC)C(=O)C1=C(C)N(Cc2ccc(OC)cc2)C(=O)C(CC(=O)NCc2ccco2)C1 (centres undefined) 7.39%
COc1cc(C(=O)OCCCN2CCOCC2)cc(OC)c1OC 1.8%
CC(C)CCOc1ccc(C(=O)Nc2cc(S(=O)(=O)N3CCOCC3)ccc2N2CCOCC2)cc1 3.89%
O=S(=O)(c1cccc(C(F)(F)F)c1)N1c2ccccc2-n2cccc2C1c1cccnc1 (centres undefined) 2.97%
C[C@H](CO)N1C[C@H](C)[C@H](CN(C)C(=O)c2ccncc2)OCc2ccccc2-c2c(n(C)c3ccccc23)C1=O 7.41%
O=C(O)COc1ccc(/C=N/O)cc1Br 7.44%
Cc1cc2c3ccccc3[nH]c(=O)n2n1 1.06%
C[C@H]1CN([C@@H](C)CO)C(=O)CCCn2cc(nn2)CO[C@@H]1CN(C)S(=O)(=O)c1cccc(C#N)c1 -7.52%
COc1ccc(NC(=O)CN2C(=O)NC(C)(c3ccccc3)C2=O)cn1 (centres undefined) 4.63%
CC1=C(C(=O)OC2CCCCC2)C(c2cccnc2)n2ncnc2N1 (centres undefined) -0.13%
Cn1ncc([N+](=O)[O-])c1C(=O)Nc1cc(Cl)ccc1Cl -11.5%
Cc1ccc(C(=O)NC(C)C(c2cccs2)N2CCOCC2)cc1C (centres undefined) -1.7%
COc1cccc(C(=O)OCc2cc(=O)oc3c(C)c(C)ccc23)c1OC -5.33%
Cc1cccc(S(=O)(=O)N(C)C[C@@H]2OCc3cnnn3CCCC(=O)N([C@H](C)CO)C[C@@H]2C)c1 -11.3%
Cc1ccc(-c2ccc(CN3C(C(C)C)C(=O)N(Cc4cn(CCC5OCCCO5)nn4)CCS3(=O)=O)cc2)cc1 (centres undefined) -5.52%
COc1ccc(-c2c(C#N)cnc(C)c2C)c(O)c1OC -8.05%
O=C(c1c(Cl)nc2sccn12)N1CCCc2ccccc21 -2.96%
COc1ccc(C2CC(c3ccc(C)cc3)Nc3ncnn32)cc1 (centres undefined) 1.5%
O=C(COC(=O)/C=C/c1cccs1)NC1CCCCC1 2.5%
Cc1ccc(C(=O)N2CCCc3ccccc32)c(Cl)c1 -5.91%
O=C(Nc1cccc2ccccc12)NC1CC1 2.15%
CC1(C)CCc2nc(SCc3ccccc3)c(C#N)cc2C1 -6.7%
S=C(Nc1ccccc1)Nc1ccc2ccccc2c1 -11.2%
Cc1cc2oc(=O)cc(CN3CCN(Cc4ccccc4)CC3)c2cc1C -18.4%
C[C@H](O)[C@@H]1C(=O)N2CCc3c([nH]c4ccccc34)[C@@H]2C[C@@H]1N(C)C(=O)Nc1ccc(F)cc1 -0.01%
CC(=O)Nc1ccc(SCC(=O)NC(=O)c2ccc(Cl)cc2)cc1 -11.6%
CCOC(=O)c1c(NC(=O)COC(=O)c2ccc(S(=O)(=O)C(F)F)cc2)sc(C(=O)N(C)C)c1C -11.2%
CCOC(=O)c1cc(-c2sc(NC(=O)c3ccccc3)nc2C)n(CCO)n1 2.6%
CN(c1ccccc1)S(=O)(=O)c1ccc(C(=O)NCc2cccnc2)cc1 7.85%
COc1cc2[nH]c(O)c(C=O)c2cc1OC -8.58%
